Laboratory results from PubChem BioAssay (NCI).
Values joined by “and” are separate entries in the source; they are usually repeats but may differ in a detail not shown here. Identical values can stand only once. This is part of a sample that, as a whole, favours compounds with a hit. Of some 83,000 tested, about 20% had one in any assay.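 Method: cells in 96-well plates; compound added at one concentration; 48 h incubation; percent growth measured; values under 10 scored active.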 A number with no mark means an inactive call. Active and inactive are the calls of the source.

test system: MDA-MB-468 breast; assay: NCI-60 one-dose screen, 48 h (100 = growth as untreated, 0 = no growth, -100 = all killed); settings: 10 µM unless noted

SMILES	growth
CC(C)[C@@H]1CC[C@]2(CO2)[C@@H]2C(=O)OCC(C(=O)O)=C[C@H]21	7.72% (active)
CCOc1ccc(-n2nc(C(=O)Nc3ccccc3)nc2-c2cc(OC)c(OC)c(OC)c2)cc1	42.5%
O=[N+]([O-])c1ccc(OCCCOc2ccccc2)cc1	104%
C#CCN1C(=O)c2ccccc2N(CC#C)C12CCN(Cc1cn(CC(=O)Nc3ccccc3C(N)=O)nn1)CC2	72.6%
c1ccc(-c2nnc(Nc3ccc4c(c3)OCCO4)o2)c(NCc2ccncc2)c1	-33.4% (active)
CC(C)CNCC(O)COc1ccc(C(C)(C)c2ccc(OCC(O)CNCC(C)C)cc2)cc1 (stereo not given)	62.5%
O=C1/C(=C/c2cc(F)cc(F)c2)Cc2cc(F)cc(F)c21	74.1%
OC(CCN1CCCCC1)(c1ccccc1)c1ccccc1	101%
CS(=O)(=O)c1nccc(-c2c(-c3cccc(OCc4ccccc4)c3)nc3sccn23)n1	-65.1% (active)
CC(C)(C)C1=CC(=O)C(C(C)(C)C)=CC1=O	96.7%
COc1cc(C(=O)Oc2ccccc2OC(=O)c2cc(OC)c(OC)c(OC)c2)cc(OC)c1OC	105%
Cc1cccc(/C=C\C(=O)c2ccccc2)c1	105% and 99%
COc1ccc(C2NC(=O)C(C#N)c3c2sc2c(F)cccc32)cc1 (stereo not given)	33.7%
CCn1cnc(C[C@H](NC(=O)[C@@H](NC(=O)Nc2cc(C(F)(F)F)cc(C(F)(F)F)c2)C(C)(C)C)C(=O)OC)c1	-75.6% [100 µM] (active)
CCOC(=O)C1=C(C)NC(=O)NC1c1cccs1 (stereo not given)	102%
CCOC(C=O)OCC	102%
CCCc1cccc(CCC)c1O	118%
CCC(=C(c1ccc(OCCN2CCCCC2)cc1)c1ccc(OCCN2CCCCC2)cc1)c1ccc(Cl)cc1	-77% (active)
Cc1ccc(-c2cc(C(=O)N3N=C(c4ccc(N)cc4)CC3c3ccc(Cl)cc3)c3ccccc3n2)cc1 (stereo not given)	14.1%
COc1cc(/C=C/C(=O)c2ccc(Cl)cc2)ccc1Oc1nc(NCCO)nc(N2CCOCC2)n1	91.5%

SMILES	growth
CCSCC1CC(O)(c2ccccc2)C(c2ccccc2)C(c2ccc(F)cc2)O1 (stereo not given)	-18% (active)
O=C(O)Cc1ccccn1	101%
c1ccc(-c2nc(N3CCCNCC3)c3nc(-c4ccccc4)oc3n2)cc1	-52.9% (active)
COc1ccc(-c2cc(/C=C3\C(=O)Nc4ccc(Cl)cc43)[nH]n2)cc1OC	108%
O=C(O)/C=C/c1ccc2c(c1)CCC2	104%
O=C(/C=C/c1ccc(Cl)c(Cl)c1)Nc1ncc(Cc2ccc(Cl)c(Cl)c2)s1	68.5%
COC(=O)CC[C@@H](C)[C@H]1CC[C@H]2C3CC[C@@H]4C[C@@H]5CC[C@]4(C)[C@@]3(O5)[C@H](Br)[C@@H](Br)[C@]12C (stereo not given in full)	99.5%
CC1=NN(c2nc(-c3ccc(Cl)cc3)c(C#N)c(N3CCOCC3)n2)C(=O)C1	98.3%
CN(C)CCCNC(=O)c1cncnc1Nc1ccc2c(ccn2Cc2cccc(F)c2)c1	52.6%
Cc1cc(-c2ccccc2)nc2ccccc12	100%
CCOC(=O)c1cc(C#N)n2ncc3ccccc3c12	87.9%
CCNC(=O)Oc1ccc(/C(=C(/C)Cc2ccc(OC)cc2)c2ccc(OCCN3CCCC3)cc2)cc1	61.9%
Cc1ccc(N=C=C(c2ccccc2)c2ccccc2)cc1	69.1%
CCc1cccc(-c2ccccc2)c1	106%
COc1nc2ccccc2cc1-c1nc2c(cnn2-c2ccccc2)c(=O)[nH]1	35.9%
OCCN1CCOCC1	117%
O=C(N(c1ccccc1)c1ccccc1)n1ccc2nc(Cl)nc(Cl)c21	-0.952% (active)
O=C(Nc1cc(Br)ccn1)c1cc2cc(Nc3nc(-c4ccccc4)nc4ccccc34)ccc2oc1=O	123%
C[C@]12C[C@@H](c3ccoc3)OC(=O)[C@@H]1CC[C@]1(C)[C@@H]2CC[C@@H](O)[C@]1(C)O	88.3%
COc1ccc(-c2nsc3c2NC(=O)CC3c2ccc(Cl)cc2)cc1 (stereo not given)	58.7%
